The whole screen tested about 360,000 compounds, of which about 2,600 (0.72%) were called active. This is one part of a sample in which actives are shown more often than they occur.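 Rule for the calls: active = inhibition above its plate's cutoff, the mean inhibition of sample wells plus 3 SD (cut at about 27% in these data); inactive = the rest.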

The target in this assay is Muscarinic acetylcholine receptor M4 (Homo sapiens) (UniProt P08173). Kind of assay: CHRM4 blockers of acetylcholine calcium response – CHO cells, Fluo-8 calcium fluorescence, primary screen (AID 624125).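 Note: 0% = acetylcholine EC80 with DMSO and 100% = DMSO without agonist.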 The settings on record: CHO-hM4 cells, ACh EC80, Fluo-8 calcium fluorescence; at 3 µM; stronger effect = higher value.
Muscarinic acetylcholine receptor M4 (Homo sapiens), sequence (P08173 whole entry, looked up): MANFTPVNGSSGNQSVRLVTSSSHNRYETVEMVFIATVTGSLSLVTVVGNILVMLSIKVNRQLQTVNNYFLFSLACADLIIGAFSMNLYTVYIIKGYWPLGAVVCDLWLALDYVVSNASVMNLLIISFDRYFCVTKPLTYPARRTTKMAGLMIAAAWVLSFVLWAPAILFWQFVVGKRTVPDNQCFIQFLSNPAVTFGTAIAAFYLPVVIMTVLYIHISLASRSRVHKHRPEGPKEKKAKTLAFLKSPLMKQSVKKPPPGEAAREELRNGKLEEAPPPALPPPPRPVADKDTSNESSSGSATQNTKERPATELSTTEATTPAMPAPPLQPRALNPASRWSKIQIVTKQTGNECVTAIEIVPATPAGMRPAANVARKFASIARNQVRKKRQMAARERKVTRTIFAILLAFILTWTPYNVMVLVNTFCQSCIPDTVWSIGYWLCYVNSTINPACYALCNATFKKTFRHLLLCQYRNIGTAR
As for `O=C(COc1ccc(S(=O)(=O)NCc2ccccc2)cc1)N1CCOCC1`, the inhibition (commonly the relative decrease from the control value, in per cent) is 4.93% (inactive).
With `Cc1cccc(-n2c(O)c(C=Nc3ccccc3N)c(=O)[nH]c2=O)c1` the figure was 4.12% (inactive).
The value for `CCCNC(=O)C[C@@H]1CC[C@@H]2[C@H](COC[C@H](O)CN2C(=O)c2cc(Cl)cc(Cl)c2)O1` was 2.23% (inactive); that for `COc1ccc(C)cc1NC(=O)C(OC(=O)c1cccc(S(=O)(=O)N(C)c2ccccc2)c1)c1ccccc1` (stereo not drawn) was 5.12% (inactive).
The value for `COc1ccc(CN2CCN(Cc3cn(C)nc3-c3ccccc3)CC2CCO)c(C)c1C` (stereo not drawn) was -2.82% (inactive); that for `CCN(CC)c1ccc(/C=N/NC(=O)c2cnccn2)c(O)c1` was 33.1% (active); that for `COc1ccc(S(=O)(=O)N2CCCC(C(=O)N3CCN(C)CC3)C2)cc1C` (stereo not drawn) was -3.22% (inactive).
For `CCOC(=O)C1C(c2ccc(O)cc2)NC(=O)NC1(O)C(F)(F)F` (stereo not drawn), the inhibition is 5.66% (inactive).
The value for `CN(Cc1c(F)cccc1Cl)S(=O)(=O)c1cccs1` was -12.9% (inactive); that for `CCS(=O)(=O)c1ccc2c(c1)N(S(=O)(=O)c1ccccc1)CC(C(=O)O)O2` (stereo not drawn) was 0.74% (inactive).
With `CCn1c(CNC(=O)c2cc(OC)c(OC)c(OC)c2)cc2cc(C)ccc21` the figure was 28.2% (active).
Turning to `COC(=O)c1ccc(CNC(=O)c2ccc(S(=O)(=O)N3CCCCCC3)cc2)cc1`, the inhibition was 5.81% (inactive).
As for `CCn1c2ccccc2c2cc(NC(=S)N3CCOCC3)ccc21`, the inhibition was 3.52% (inactive).
The value for `CCC(C)[C@H](NC(=O)N1CCn2c1nc1ccccc12)C(=O)NCc1ccc(OC)cc1` (stereo partly drawn) was -15.9% (inactive); that for `CCc1ccccc1NC(=O)NCCN1CCCCC1` was 4.05% (inactive); that for `Cc1cc(OCCN2CCCC2)cc(C(C)C)c1` was 33% (active).
The value for `COc1ccc(-c2onc3ccc(C(C)=O)cc23)cc1` was -10.7% (inactive); that for `CCOC(=O)C1=CN(Cc2ccc(Br)cc2)S(=O)(=O)NC1C` (stereo not drawn) was -12.5% (inactive).
For the compound `CC1Cc2[nH][nH]c(=O)c2C(C2CCCC2)O1` (stereo not drawn), the inhibition was 3.85% (inactive).
The value for `CC(C)Cc1cc(C(=O)NCCc2ccccc2)no1` was 101% (active).
The value for `CCn1ccnc1CN(C)Cc1nc(-c2ccc3c(c2)OCO3)no1` was 1.6% (inactive).
With `COC(=O)c1ccccc1Sc1c(/C=N/OCc2ccc(Cl)cc2)c(C(F)(F)F)nn1C`, the inhibition was -7.11% (inactive).
Turning to `COc1ccc(-c2cn(-c3ccc(C)cc3)c(=O)n2CC(=O)Nc2ccc(OC)c(OC)c2)cc1`, the inhibition was 4.43% (inactive).
For the compound `Cc1ccc(C)c(S(=O)(=O)Nc2cccc(-n3cnnn3)c2)c1`, the inhibition is 4.01% (inactive).
With `O=C1CC[C@@H](C(=O)N2CSC[C@@H]2C(=O)Nc2ccc(C(F)(F)F)cc2)N1` the figure was -9.06% (inactive); with `CC(Sc1nncn1C)C(=O)Nc1cc(C(F)(F)F)ccc1N1CCOCC1` (stereo not drawn), -5.32% (inactive).
With `CN(CCc1ccccn1)C(=O)c1ccc(OC2CCN(Cc3ccccn3)CC2)cc1`, the inhibition is 10.3% (inactive).
The value for `O=C(Cc1ccc(-n2c(=O)[nH]c3ccccc3c2=O)cc1)N1CCN(c2cccc(Cl)c2)CC1` was -5% (inactive).
With `CCC(=O)c1ccc(OCC(=O)N(CC)CC2COc3ccccc3O2)cc1` (stereo not drawn) the figure was -18.3% (inactive).
The value for `O=C(Nc1ccccc1)c1nnsc1S(=O)(=O)c1ccc(Cl)cc1` was 70.3% (active).
Regarding `Nc1c(C(=O)Nc2ccc3c(c2)OCCO3)nnn1Cc1ccccc1`, the inhibition is 1.65% (inactive).
With `O=C1/C(=C\c2ccc([N+](=O)[O-])cc2)CS(=O)(=O)C/C1=C/c1ccc([N+](=O)[O-])cc1` the figure was 26.7% (active).
As to `Cc1cc(C)cc(C(=O)N(CCc2ccccc2)C2=CC3CCC(C2)N3C)c1` (stereo not drawn), the inhibition is 2.44% (inactive).
With `CCOc1ccc(NS(=O)(=O)c2ccc(C(=O)NC3CCN(Cc4ccccc4)CC3)cc2)cc1` the figure was 6.63% (inactive); with `CN(C)Cc1ccccc1C1(O)c2ccccc2CSc2ccccc21` (stereo not drawn), 22.2% (inactive).
The value for `OCCC1CN(Cc2ccc3nsnc3c2)CCN1C1CCCC1` (stereo not drawn) was 47.5% (active).
The value for `COC(=O)c1cc(N2CCNCC2)nc2ccccc12` was 6.45% (inactive).
Take `COc1cccc(/C=C/C(=O)OCC(=O)N2CCCc3ccccc32)c1`: the inhibition is -7.08% (inactive).
With `Cn1c(CC(=O)Nc2ccc(F)cc2)nnc1SCC(=O)NC1CCCCC1` the figure was -3.82% (inactive); with `Cc1cccc2c1-c1sc(C(=O)NCCCN3CCc4ccccc4C3)cc1CO2`, 45.9% (active); with `CCN1CCN(CC(=O)c2cc(OC)c(OC)c(OC)c2)CC1`, 3.39% (inactive).
The value for `Cc1ccc(CN2CCN(Cc3ccc(OCCO)cc3)CC2CCO)o1` (stereo not drawn) was 2.78% (inactive).
With `C=C(C)c1cccc(C(C)(C)NC(=O)N2CCN(c3ncccn3)CC2)c1`, the inhibition was 6.08% (inactive).
The value for `CCC(Oc1ccccc1)C(=O)NCc1cccnc1` (stereo not drawn) was -2.11% (inactive).
With `O=C(c1ccccc1)C(O)(CN1CCCCC1)c1ccccc1` (stereo not drawn) the figure was 5.71% (inactive).
With `O=C1C=C(c2ccc(Cl)cc2)C(=O)N1Nc1ccccc1` the figure was 32% (active); with `C=CC1=C(C(=O)O)N2C(=O)[C@@H](NC(=O)/C(=N/OCC(=O)O)c3csc(N)n3)[C@H]2SC1`, -12.2% (inactive); with `NS(=O)(=O)c1ccc(CCNC(=O)c2ccc([N+](=O)[O-])cc2[N+](=O)[O-])cc1`, 5.77% (inactive).
With `O=C(Nc1ccc2c(c1)OCCO2)C(C1CC1)N1CCC(Cc2ccccc2)CC1` (stereo not drawn), the inhibition was 28.2% (active).
The value for `CCCOc1ccc(F)cc1-c1cc(C(=O)NCc2ccc(F)cc2)[nH]n1` was -9.17% (inactive).
For the compound `CCOC(=O)C1=CC[C@@H](c2ccccc2)N(S(=O)(=O)c2ccc(C)cc2)[C@H]1c1ccc(CC)cc1`, the inhibition is -16.5% (inactive).
The value for `COc1ccc(C(c2nnnn2Cc2cccs2)N2CCN(c3ccccc3)CC2)cc1OC` (stereo not drawn) was -1.13% (inactive); that for `Cc1nc(N)c(Br)c(C)c1Br` was -2.18% (inactive); that for `O=C1CSC(c2ccc(Cl)cc2)N1` (stereo not drawn) was 27.7% (active).
With `CS(=O)(=O)c1ccc(C(=O)NNC(=O)c2cccs2)cc1` the figure was 0.8% (inactive).
The value for `O=C1Nc2c(Br)cc(Br)cc2C1(O)N1CCOCC1` (stereo not drawn) was -12% (inactive); that for `O=C(Nc1ccc(F)cc1)C1CCN(C(=O)c2ccc([N+](=O)[O-])cc2)CC1` was -7.19% (inactive).
Take `Cc1ccc2[nH]cc(CCCN3C(=O)c4ccccc4C3=O)c2c1`: the inhibition is -6.81% (inactive).
